NPC1 promoter act: activates the NPC1 promoter | Huh7 NPC1 promoter luciferase reporter, 24 h | Potency, µM (titrated, usually from 9.22 µM), most hits filed as activators | 320,000 tested, 2.4% active | AID 485313; further: nearly all actives have a fitted effect of over 60% in size
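Quantitative HTS used a cell-based reporter: Huh7 cells stably bearing the NPC1 promoter upstream of luciferase were treated with compounds for 24 h, and promoter activation was read as luminescence.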
ELG1 genotoxic: inducers of genotoxicity in HEK293T ELG1-luciferase cells; HEK293T ELG1-luciferase reporter, luminescence, 16 h; Potency, µM (top dose mostly 46 µM), actives largely listed as activators; 330,000 tested, 1.3% active; AID 504466; further: nearly all actives have a fitted effect of over 60% in size
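ELG1-luciferase HEK293T cells, 2,000/well; compound pinned in; 16 hr, 37 °C, 5% CO2; ONE-Glo, 30 min RT; luminescence on CCD imager.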
Luc counter: blocks Kinase-Glo luciferase, a counter-screen artifact | Q27757 | Kinase-Glo luciferase, ATP luminescence, 8 min | Potency, µM (titrated, usually from 38.3 µM), hits mostly inhibitors | 200,000 tested, 0.28% active; further: nearly all actives have a fitted effect of over 60% in size
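Inhibition of Kinase-Glo luciferase light generation was assessed at 10 uM ATP in pH 7.2 imidazole buffer, with luminescence measured after eight minutes at ambient temperature.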
Rab9 prom act: activates the Rab9 promoter | Huh7 Rab9 promoter-luciferase reporter, luminescence, 24 h | Potency, µM (titrated, usually from 9.22 µM), most hits filed as activators | 320,000 tested, 2.8% active | AID 485297; further: nearly all actives have a fitted effect of over 60% in size
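Luminescence from Amplite-detected luciferase (10 minutes, ambient) reports Rab9 promoter activation. Before that, stable Rab9-luciferase Huh7 cells (1500/well, reduced-serum OP-MEM I plus 10% FBS) were exposed to compound for 24 hours at 37C.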
SMN2 splice up: enhancers of SMN2 splice variant expression; 210,000 tested, 2.8% active; AID 1458; HEK293 SMN2-luciferase splicing reporter, luminescence, 30-36 h; Potency, µM (highest dose often 46.1 µM), actives largely listed as activators; further: nearly all actives have a fitted effect of over 55% in size
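HEK293 cells carry an SMN2 […]–luciferase reporter in which exon 7 inclusion puts luciferase in frame. Cells were plated 10-12 h before compound addition, then incubated 30-36 h at 37C. ONE-Glo luminescence was read; sodium butyrate at 4.5 mM final served as control.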
FLuc counter: counter-screen for miR-21 project: firefly luciferase inhibitors or activators. purified FLuc, Km substrates, luminescence inhibition. Potency, µM (highest dose often 57.5 µM), actives largely listed as inhibitors. 360,000 tested, 6.9% active. P08659; further: nearly all actives have a fitted effect of over 55% in size
Target sequence (P08659 whole entry, looked up): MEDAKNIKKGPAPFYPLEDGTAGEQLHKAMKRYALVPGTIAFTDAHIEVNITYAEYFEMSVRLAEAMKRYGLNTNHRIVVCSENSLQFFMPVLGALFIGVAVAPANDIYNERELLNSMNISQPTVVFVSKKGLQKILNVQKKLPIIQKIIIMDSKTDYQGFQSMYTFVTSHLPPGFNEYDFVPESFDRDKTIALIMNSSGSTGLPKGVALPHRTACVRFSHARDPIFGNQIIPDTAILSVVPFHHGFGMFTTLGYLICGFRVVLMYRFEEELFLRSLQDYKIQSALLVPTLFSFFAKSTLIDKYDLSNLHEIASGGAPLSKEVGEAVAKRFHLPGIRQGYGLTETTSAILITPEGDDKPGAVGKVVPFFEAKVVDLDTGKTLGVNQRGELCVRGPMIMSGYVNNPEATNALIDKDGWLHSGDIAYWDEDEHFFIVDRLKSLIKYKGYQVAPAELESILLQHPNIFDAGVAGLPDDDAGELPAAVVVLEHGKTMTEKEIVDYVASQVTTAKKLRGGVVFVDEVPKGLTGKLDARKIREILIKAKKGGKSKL
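Purified P. pyralis luciferase, 10 nM final, with Km-level 10 uM D-luciferin and 10 uM ATP in 50 mM Tris acetate pH 7.5, 10 mM Mg acetate, 0.01% Tween-20, 0.05% BSA; 6-point qHTS titration about 60 µM downward; luminescence read.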
Hits are given with their value; i = inactive; ? = inconclusive; nt = no result given; [ ] = another dose, or the depositor's remark. This is a sample that favours compounds with a hit; in the whole collection about 7.5% have one here. The call rests on the fitted dose curve; in most records, active means well fitted curve in the direction sought with a large enough effect; inconclusive means small, poorly fitted or top-dose-only effect, or another doubt; inactive means no such curve, though single readings can be large; an effect the other way counts as inactive or inconclusive.

SMILES	NPC1 promoter act	ELG1 genotoxic	Luc counter	Rab9 prom act	SMN2 splice up	FLuc counter
CC(=O)Nc1ccc(NC(=O)c2ccccc2CCc2ccccc2)cc1	i	i	i	i	32µM	i
COc1ccccc1NC(=O)c1ccccc1NS(C)(=O)=O	i	i	i	i[1.84 µM]	i	i
Cc1ccc(N=Nc2ccc(O)c3ncccc23)cc1C	i	i	i	i	nt	10.7µM
O=C(CSc1ccc(-c2ccccn2)nn1)Nc1ccc(F)c(F)c1	i	?	nt	i	nt	13.5µM
CCOC(=O)c1cccc(NC(=O)c2oc3c(c2C)-c2nn(CC)cc2CC3)c1	nt	nt	nt	nt	nt	i
COc1cccc(CSc2nc3n(n2)C(c2ccccc2C)C(C(=O)Nc2ccccc2OC)=C(C)N3)c1 (stereo not drawn)	nt	nt	nt	nt	nt	i
O=C(Nc1cccc(Cl)c1)Nc1nccs1	?	i	i	?	i	19µM
COCCn1c(=O)c(-c2cccc(C#N)c2)nc2cnc(N3CCNCC3)nc21	nt	nt	i	nt	i	nt
O=C(Nc1ccc2nc(C3CC3)n(Cc3ccc(F)cc3)c(=O)c2c1)c1ccco1	i	i	i	i	?	i
COc1ccc(Oc2ccc(-c3ccn[nH]3)cc2)cc1	?	i	nt	?	nt	24µM
COc1ccc(O)c(/C=N/NC(=O)c2ccc(N3CCCC3=O)cc2)c1	i	i	nt	i	nt	i
Cc1noc(C)c1C(=O)OCC(=O)c1ccc[nH]1	i	i	i	i	i	i
COc1ccccc1CN=C1Nc2ccccc2CS1	?	i	i	?	?	23.9µM
COc1ccc2sc(NCc3ccccc3)nc2c1	2.2µM	?	nt	3.5µM	nt	6µM
CCN(CC)C(=O)c1sc(NC(=O)c2ccc3c(c2)OCO3)c(C(N)=O)c1C	?	i	nt	?	nt	19µM
Cc1c(NC(=O)c2cccs2)cccc1-c1nc2ccccc2s1	i	i	i	i	i	4.3µM
CCOC(=O)c1c(C)oc2ccc(N(C(C)=O)S(=O)(=O)c3c(C)cc(C)cc3C)cc12	nt	nt	nt	nt	i	i
CC(=O)c1sc(NC(=O)c2cc(S(=O)(=O)N3CCOCC3)ccc2F)nc1C	i	i	nt	i	nt	nt
Cc1ccc(CS(=O)(=O)Cc2ccc(C(=O)NCCc3ccc(Cl)cc3)o2)cc1	nt	nt	nt	nt	nt	i
O=C(c1ccco1)N1CCN(C(c2ccccn2)c2nnnn2C2CCCC2)CC1 (stereo not drawn)	?	?	i	?	12.6µM	15.1µM
COc1ccc(NS(=O)(=O)c2cc(Br)cc3c2N(C(=O)C2CC2)CC3)cc1OC	nt	nt	nt	nt	nt	i
Cc1ccc2cccc(NC(=O)c3cccc4c(Cl)cccc34)c2n1	nt	nt	nt	nt	i	i
O=C(N/N=C/c1ccccn1)c1cccc([N+](=O)[O-])c1	i	?	i	i	i	i
O=C(CSc1nnc(Nc2ccccc2)s1)NN1C(=O)NC2(CCCCC2)C1=O	i	i	i	i	i	19µM
CC(C)C(OC(=O)c1ccccc1)c1nccc2ccccc12 (stereo not drawn)	?	?	nt	?	nt	17µM
SMILES	NPC1 promoter act	ELG1 genotoxic	Luc counter	Rab9 prom act	SMN2 splice up	FLuc counter
COc1cc(/C=N/NC(=O)c2ccccn2)cc2c1OCO2	?	?	i	?	11µM	24µM
Cc1ccc(-c2nn(-c3ccccc3)cc2C(=O)Nc2ccc(C(=O)O)cc2)cc1	i	i	i	?	18µM	1.1µM
O=C1c2ccccc2C(=O)N1CCSc1ccccc1	2.82µM	11.6µM	i	?	?	4.26µM
CC(C)c1ccc(NC(=S)N2CCN(C)CC2)cc1	i	?	nt	i	nt	?
Cc1ccc(CN(C(=O)COc2ccc(C(C)C)cc2)C2CCS(=O)(=O)C2)o1 (stereo not drawn)	nt	nt	nt	nt	i	i
O=C(NCCc1ccccc1)NC1CCCCC1	1.1µM	?	i	0.56µM	11µM	11µM
Cc1cccc(NS(=O)(=O)c2ccc3[nH]c(=O)ccc3c2)c1C	nt	nt	nt	nt	nt	i
Cc1cc(NC(=O)CSc2nc(-c3ccccc3)c(C#N)c(=O)[nH]2)no1	i	i	i	i	i	i
COc1ccccc1-n1cnc2cc(NC(C)=O)ccc21	i	i	i	i	i	i
COc1ccc(Cl)cc1NC(=O)CSc1nccn1-c1ccc(Cl)cc1	nt	nt	nt	nt	nt	i
CCOC(=O)c1csc(NC(=O)c2ccc(OC)c(OC)c2)n1	i	i	i	i	i	i
COc1cccc(C(=O)Nc2nnc(SCC(=O)NC3CC3)s2)c1	?	?	nt	?	nt	5.4µM
Fc1cc(F)c2ncc3c(-c4ccccc4)nn(-c4cccc(Cl)c4)c3c2c1	nt	nt	nt	nt	i	i
COc1ccc(OCC(=O)N/N=C(\C)c2ccc(-n3ccnc3)cc2)cc1	i	i	i	i	i	6µM
CCCC(=O)OCc1cnc(C)c2oc(=O)c(C(=O)Nc3cccc(C(F)(F)F)c3)cc12	nt	nt	nt	nt	nt	i
CCc1nnc(N/N=C/c2ccccc2Cl)n1N	i	i	i	i	i	i
CCNC(=O)CC1C(=O)N(c2ccc(C)cc2)C(=O)N1Cc1ccc(C)cc1 (stereo not drawn)	nt	nt	nt	nt	i	i
COc1ccc(NCc2nc3ccccc3n2C)cc1	1.8µM	5.2µM	nt	2.2µM	nt	11µM
Cc1noc(C)c1C(=O)N1CCC2(CC1)CCN(c1ccccn1)CC2	nt	nt	i	nt	i	nt
NC(=O)CSc1ncc2c(n1)-c1ccccc1N(Cc1ccc(Cl)cc1)S2(=O)=O	nt	nt	nt	nt	nt	i
CCCCc1ccc(NC(=O)CC(C)(C)C)cc1	?	i	i	?	nt	15µM
COc1ccc(-c2noc(CCC(=O)Nc3ccc4c(c3)OCCO4)n2)cc1	i	i	i	i	i	17µM
COc1ccc(-n2ccn(CC(=O)Nc3ccc(C)cc3C)c(=O)c2=O)cc1	nt	nt	nt	nt	nt	i
CN(C(=O)CSc1nnc(-c2cccnc2)o1)C1CCCCC1	i	i	nt	i	nt	i
Cc1ccc(S(=O)(=O)c2nnn3c2nc(NC(C)c2ccccc2)c2sccc23)cc1 (stereo not drawn)	nt	nt	nt	nt	nt	i
SMILES	NPC1 promoter act	ELG1 genotoxic	Luc counter	Rab9 prom act	SMN2 splice up	FLuc counter
Cc1ccc(C(=O)c2c(N)c(C(=O)Nc3cccc(C(F)(F)F)c3)c3ccccn23)cc1	nt	nt	nt	nt	i	i
CC1CCCN(C(=O)c2cc3c(=O)n4ccccc4nc3s2)C1 (stereo not drawn)	?	16.4µM	nt	?	nt	16.9µM
O=C(Cn1nnc2ccccc21)Nc1ccc([N+](=O)[O-])cc1	i	i	nt	i	nt	i
CCOc1ccccc1Nc1nc2ccccc2c2nncn12	nt	nt	nt	nt	i	i
CCCN(CCC)CCCNC(=O)c1nn(C)c2c1CS(=O)(=O)c1ccccc1-2	nt	nt	nt	nt	nt	i
CC(=O)Nc1ccc(Nc2cc(C)nc3c(-c4ccccc4)cnn23)cc1	?	1.5µM	i	?	i	5.4µM
Cc1ccc(-c2ccc(C(=O)O)[nH]2)cc1	i	i	i	i	i	19µM
Cc1cccc(OC(C)C(=O)N2CCC(c3nc4ccccc4o3)CC2)c1C (stereo not drawn)	nt	nt	nt	nt	nt	i
O=C(NCc1ccc(Cl)cc1)c1cc2ccccc2oc1=O	i	i	nt	i	nt	?
CCOc1ccc(CC(=O)Nc2ccc(-c3ccc4nnc(C)n4n3)cc2)cc1	i	21µM	i	i	i	i
